Experimental findings from PubChem BioAssay (NCI) are described below.

Some test systems named below: NCI-H23 lung; NCI-H226 lung; NCI-H322M lung; HOP-62 NSCLC; HOP-92 NSCLC; NCI-H522 lung; A549/ATCC NSCLC; 786-0 renal; COLO 205 colon; NCI-H460 lung.
Holding throughout (assay): NCI-60 one-dose screen, 48 h (100 = growth as untreated, 0 = no growth, -100 = all killed)
What all share (conditions): 10 µM unless noted

Molecules are shown by their SMILES. Compounds without any hit were thinned out: in the full panel of roughly 83,000, 20% have a hit.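 The endpoint reported here, percent growth, reads 100 for growth as untreated, 0 for no net growth and -100 for all cells dead.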 A number with no mark means an inactive call. The source made the active and inactive calls. The calls were made as follows: active = growth percent below 10; inactive = the rest.

`CC(=O)N1CCN(Cc2ccc3c(NNC(=O)c4cnccn4)nc4cc(F)ccc4n23)CC1`: the growth in the test on NCI-H23 lung was 34.3%; in the test on NCI-H226 lung, 8.73% (active); in the test with NCI-H322M lung, 32.7%; with HOP-62 NSCLC, 15.4%; with HOP-92 NSCLC, 56.1%; in the test on NCI-H522 lung it was 57.2%. Besides, the growth was 25.4% in the test on A549/ATCC NSCLC, 0.0554% (active) in the test on 786-0 renal and 9.92% (active) in the test with COLO 205 colon.
Take `CN(C)CCCNC(=O)c1cc(NC(=O)c2cc(NC(=O)c3ccc(/C=C/c4ccccc4)cc3)cn2C)cn1C`: the growth was 43.9% with NCI-H23 lung; 50.3% in the test with NCI-H226 lung; 74.1% in the test on HOP-62 NSCLC; 19.5% in the test with NCI-H460 lung; -1.72% (active) in the test with HOP-92 NSCLC; -16.4% (active) with NCI-H522 lung. The growth was 35.7% in the test on A549/ATCC NSCLC, 42.3% with 786-0 renal and 32% in the test on COLO 205 colon.
As for `N/C(=N\c1nc2ccccc2s1)NC(=O)Nc1ccccc1Br`, the growth was -24.4% (active) in the test on NCI-H23 lung; 8.79% (active) in the test on NCI-H226 lung; 14.6% in the test with NCI-H322M lung; -19.3% (active) with HOP-62 NSCLC; -61.3% (active) with NCI-H522 lung; -26.2% (active) in the test on A549/ATCC NSCLC. For the same molecule, the growth was -24.9% (active) in the test with 786-0 renal and -72.6% (active) in the test on COLO 205 colon.
As for `Cc1cc(C)n(-c2ccc3nnc(-c4ccccc4)n3n2)n1`, the growth is 94.1% in the test on NCI-H23 lung; 105% in the test on NCI-H226 lung; 122% in the test on HOP-62 NSCLC; 104% in the test on NCI-H460 lung; 85.2% in the test with HOP-92 NSCLC; 74.7% with NCI-H522 lung. Also, the growth in the test with A549/ATCC NSCLC is 99.6%; in the test with 786-0 renal, 93.9%; in the test on COLO 205 colon it was 115%.
Regarding `O=C(/C=C/c1ccc(-c2ccccc2)cc1)c1nc2ccccc2n1Cc1ccc(Br)cc1`, the growth in the test with NCI-H23 lung was 24.7%; in the test on NCI-H226 lung it was 24.3%; in the test on HOP-62 NSCLC, 56.4%; in the test on NCI-H460 lung, 16.8%; with HOP-92 NSCLC, 40.1%; with NCI-H522 lung, 71%. In addition, the growth with A549/ATCC NSCLC was 64.7%; in the test on 786-0 renal it was 39.3%; with COLO 205 colon, 76.7%.
As for `COc1cccc(/C=C/c2nc3ccccc3c(=O)n2CC(=O)Nc2ccc(Cl)cc2)c1`, the growth in the test on NCI-H23 lung was 82.7%; in the test with NCI-H226 lung it was 54.9%; in the test with NCI-H322M lung it was 75%; in the test on HOP-62 NSCLC, 71.4%; in the test with NCI-H522 lung, 97.2%; in the test on A549/ATCC NSCLC it was 28.5%. Besides, the growth was 9.62% (active) with 786-0 renal and 86.4% with COLO 205 colon.
As to `CN(C)c1ccnc(CNCCSC2(c3ccc(C(F)(F)F)cc3)c3ccccc3CCc3ccccc32)c1`, the growth with NCI-H23 lung is -31.8% (active); in the test with NCI-H226 lung it was -31.6% (active); with HOP-62 NSCLC it was -57.8% (active); in the test on NCI-H460 lung, -80.5% (active); in the test with HOP-92 NSCLC, -17.7% (active); in the test with NCI-H522 lung, -82.6% (active). Further, the growth with A549/ATCC NSCLC was -27.6% (active); in the test on 786-0 renal, -6.83% (active); in the test on COLO 205 colon, -83.7% (active).
Regarding `COc1ccc(-c2nc(SC(C)C)nc(NCCc3c[nH]c4ccccc34)c2C#N)cc1`, the growth in the test with NCI-H23 lung is 45.6%; in the test with NCI-H226 lung, 40.8%; in the test on HOP-62 NSCLC, 51.5%; in the test on NCI-H460 lung, 24.1%; in the test on HOP-92 NSCLC, 39%; in the test on NCI-H522 lung, 35.8%. In addition, the values for the growth with A549/ATCC NSCLC, in the test on 786-0 renal and with COLO 205 colon were 47.1%, 30.3% and 45.7%, respectively.
As to `Brc1ccc(-c2n(Cc3ccc4ccccc4c3)c(-c3ccccc3)c(-c3ccccc3)[n+]2Cc2ccc3ccccc3c2)cc1`, the growth in the test with NCI-H23 lung is -89.3% (active); in the test on NCI-H226 lung, -51.6% (active); with NCI-H322M lung it was -99.1% (active); with HOP-62 NSCLC, -83.4% (active); with NCI-H522 lung, -90.9% (active); in the test on A549/ATCC NSCLC, -88.8% (active). The growth with 786-0 renal was -79.3% (active); in the test with COLO 205 colon it was -78.2% (active).
In the case of `CCCCCCCS(=O)(=O)N1CCCC(C(=O)Nc2nc3ccc(NC(=O)c4ccc(F)c(OC)c4F)cc3s2)C1` (stereo not given), the growth in the test with NCI-H23 lung is 27.3%; in the test with NCI-H226 lung, 31.8%; in the test with NCI-H322M lung, 77.7%; in the test with HOP-62 NSCLC, 60.8%; with NCI-H522 lung, 24.7%; with A549/ATCC NSCLC, 60.5%. Besides, the growth in the test with 786-0 renal was 50%.
As for `COc1cc(/C=C/C(=O)c2nnn(-c3ccc(Cl)cc3)c2C)cc(OC)c1OC`, the growth with NCI-H23 lung was 26.9%; in the test with NCI-H226 lung, 40%; with NCI-H322M lung it was 63.1%; in the test on HOP-62 NSCLC, 37.2%; in the test on HOP-92 NSCLC, 38.7%; in the test on NCI-H522 lung, 28%. In addition, the values for the growth with A549/ATCC NSCLC, with 786-0 renal and in the test on COLO 205 colon were 34.9%, 65.8% and 41.5%, respectively.
Regarding `COC(=O)C[C@](O)(CCCC(C)(C)O)C(=O)O[C@H]1C(OC)=C[C@@]23CCCN2CCc2cc4c(cc2[C@@H]13)OCO4`, the growth with NCI-H23 lung is -53.9% (active); with NCI-H226 lung, -21.4% (active); with NCI-H322M lung it was -3.53% (active); in the test on HOP-62 NSCLC it was 14.3%; with NCI-H522 lung, -68.7% (active); in the test on A549/ATCC NSCLC it was -18.5% (active). The growth with 786-0 renal is -14.4% (active); with COLO 205 colon it was -42.3% (active).
With `COc1ccc(NC(=O)c2sc3nc(C(C)C)ccc3c2N)cc1`, the growth was 75.3% in the test with NCI-H23 lung; 71.7% with NCI-H226 lung; 93.2% in the test with HOP-62 NSCLC; 88% in the test on NCI-H460 lung; 61.4% in the test with HOP-92 NSCLC; 75.7% in the test on NCI-H522 lung. For the same molecule, the growth in the test with A549/ATCC NSCLC was 59.2%; in the test with 786-0 renal, 97.5%; in the test with COLO 205 colon it was 113%.
Take `O=C(N/N=C/c1ccc(-c2ccc(O)cc2)s1)c1[nH]c2ccc(Br)cc2c1-c1ccccc1`: the growth in the test with NCI-H23 lung is 7.67% (active); in the test on NCI-H226 lung, 27.6%; in the test on NCI-H322M lung, 29.8%; in the test on HOP-62 NSCLC it was 21.2%; with HOP-92 NSCLC it was -24.8% (active); in the test on NCI-H522 lung, 18.6%. Besides, the growth in the test with A549/ATCC NSCLC was 23.8%; in the test with 786-0 renal, -28% (active); in the test on COLO 205 colon, -32.9% (active).
